Activity calls are given as the source filed them.
Tests used:
[1] = E. coli DRC41 culture turbidity changes, primary screen, E. coli filamentation inducer project, strain DRC41, OD650, 48 h (AID 1152);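 further: E. coli MC1000 strain DRC41 lacking acrAB efflux pump and sulA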; details: E. coli DRC41 (acrAB sulA), higher = more signal, called active from +8 up or from −8 down
[2] = small-molecule binders of probe aLefty1, primary screen, biochemical, small-molecule microarray, 635/667 nm fluorescence (AID 1153); details: higher = more signal;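 further: score merges spot fluorescence with signal-to-noise ratio from the scanned slide images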
[3] = PSAC antagonists in infected red cells, primary screen, cell-based, P. falciparum Indochina, OD700, 1 h (AID 1154); details: P. falciparum Indochina infected RBC osmotic lysis, higher = more signal, called active from +8 up or from −8 down
[4] = PSAC antagonists in infected red cells, primary screen, cell-based, P. falciparum Indochina, OD700, 2 h (AID 1155);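 further: lysis reports solute entry through the parasite surface anion channel PSAC; channel blockers reduce lysis of infected cells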; details: P. falciparum Indochina infected erythrocytes, osmotic lysis OD700; higher = more signal, called active from +8 up or from −8 down
[5] = osmotic lysis modulators in infected erythrocytes, primary screen, PSAC antagonist project, cell-based, P. falciparum Indochina, OD700, 3 h (AID 1156); details: higher = more signal, called active from +8 up or from −8 down
[6] = PSAC antagonists in infected red cells, primary screen, cell-based, P. falciparum Indochina, OD700, 18 h (AID 1157); details: P. falciparum Indochina infected erythrocytes, osmotic lysis OD700, 18 h; higher = more signal, called active from +8 up or from −8 down
[7] = modulators of S6 phosphorylation in cells, primary screen, cell-based, A549, cytoblot, luminescence, serum-stimulated (AID 1158); details: A549 phospho-S6 cytoblot, 5 h, higher = more signal;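 further: serum-stimulated A549 lung adenocarcinoma cells; signal is phosphorylated S6 detected by cytoblot immunostaining with HRP secondary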
[8] = target: NADPH oxidase 2 (Homo sapiens) (UniProt P04839); experiment: NOX2-dependent H2O2 signal modulators, primary screen, NOX inhibitor project, cell-based, HEK293-NOX2, PMA-stimulated, Amplex Red fluorescence (AID 1159); details: 45 min, higher = more signal, called active from +8 up or from −8 down; further: test concentration not given here
[9] = target: NADPH oxidase 4 (Homo sapiens) (UniProt Q9NPH5); experiment: NOX4-dependent H2O2 signal modulators, primary screen, NOX inhibitor project, cell-based, HEK293-NOX4, tetracycline-induced, Amplex Red fluorescence (AID 1160); details: 45 min, higher = more signal, called active from +8 up or from −8 down
[10] = target: NADPH oxidase 5 (Homo sapiens) (UniProt Q96PH1); experiment: NOX5-dependent H2O2 signal modulators, primary screen, NOX inhibitor project, cell-based, HEK293-NOX5, Amplex Red fluorescence (AID 1161); details: HEK293-NOX5, ionomycin, 45 min, higher = more signal
[11] = A549 cell viability effects, profiling panel, calcein-AM fluorescence, 48 h, basal (AID 1162); details: higher = more signal; further: test concentration not given here
[12] = adipocyte viability effects, profiling panel, cell-based, 3T3-L1 adipocytes, calcein-AM fluorescence, 48 h, basal (AID 1163); details: 3T3-L1 adipocytes viability, higher = more signal; further: test concentration not given here
[13] = HepG2 cell viability effects, profiling panel, calcein-AM fluorescence, 48 h, basal (AID 1164); details: higher = more signal; further: test concentration not given here
[14] = MM1S cell viability effects, profiling panel, calcein-AM fluorescence, 48 h, basal (AID 1165); details: higher = more signal;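 further: viability of MM1S multiple myeloma cells under basal unstimulated conditions; test concentration not given here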
[15] = basal RPMI8226 viability, no added stimulus, profiling panel, cell-based, calcein-AM fluorescence, 48 h, PK04 Diversity Set (AID 1166); details: RPMI8226 myeloma viability, higher = more signal;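 further: cells grown under basal conditions without added stimulus; test concentration not given here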
[16] = basal HepG2 mitochondrial membrane potential changes, profiling panel, cell-based, JC-1 fluorescence, 24 h, 100 nL compound (AID 1167); details: higher = more signal; further: test concentration not given here
[17] = basal 3T3-L1 adipocyte mitochondrial potential changes, profiling panel, cell-based, JC-1 fluorescence, 3T3-L1 adipocytes, 24 h, 100 nL compound (AID 1168); details: JC-1 mitochondrial fluorescence, higher = more signal, called active from +8 up or from −8 down; further: test concentration not given here
[18] = basal RPMI8226 mitochondrial membrane potential changes, profiling panel, cell-based, JC-1 fluorescence, 24 h, 100 nL compound (AID 1169); details: RPMI8226 myeloma, JC-1 mitochondrial potential fluorescence, higher = more signal; further: test concentration not given here
[19] = basal MM1S mitochondrial membrane potential changes, profiling panel, cell-based, JC-1 fluorescence, 24 h, 100 nL compound (AID 1170); details: higher = more signal; further: test concentration not given here
[20] = A549 lung cancer cell viability effects, profiling panel, resazurin fluorescence, 24 h, PK04 Diversity Set (AID 1171); details: higher = more signal, called active from +8 up or from −8 down; further: test concentration not given here

Sequence of NADPH oxidase 2 (Homo sapiens) (P04839 whole entry, looked up): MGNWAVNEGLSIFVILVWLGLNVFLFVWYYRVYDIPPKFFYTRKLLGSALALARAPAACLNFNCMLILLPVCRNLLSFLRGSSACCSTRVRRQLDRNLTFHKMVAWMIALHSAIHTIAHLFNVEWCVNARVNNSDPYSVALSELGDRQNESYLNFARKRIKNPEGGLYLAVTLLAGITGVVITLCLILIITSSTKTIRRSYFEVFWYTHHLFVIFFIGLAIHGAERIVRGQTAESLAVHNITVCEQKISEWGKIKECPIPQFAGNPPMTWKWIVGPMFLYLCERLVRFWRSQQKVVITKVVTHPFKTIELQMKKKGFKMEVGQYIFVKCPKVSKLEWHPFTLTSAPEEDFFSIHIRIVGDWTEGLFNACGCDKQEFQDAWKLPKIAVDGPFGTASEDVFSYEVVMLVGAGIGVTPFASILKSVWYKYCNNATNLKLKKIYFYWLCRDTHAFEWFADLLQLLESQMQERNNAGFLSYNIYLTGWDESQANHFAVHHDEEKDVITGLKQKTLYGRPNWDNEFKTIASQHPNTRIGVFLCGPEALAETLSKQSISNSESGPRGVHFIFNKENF
Sequence of NADPH oxidase 4 (Homo sapiens) (Q9NPH5 whole entry, looked up): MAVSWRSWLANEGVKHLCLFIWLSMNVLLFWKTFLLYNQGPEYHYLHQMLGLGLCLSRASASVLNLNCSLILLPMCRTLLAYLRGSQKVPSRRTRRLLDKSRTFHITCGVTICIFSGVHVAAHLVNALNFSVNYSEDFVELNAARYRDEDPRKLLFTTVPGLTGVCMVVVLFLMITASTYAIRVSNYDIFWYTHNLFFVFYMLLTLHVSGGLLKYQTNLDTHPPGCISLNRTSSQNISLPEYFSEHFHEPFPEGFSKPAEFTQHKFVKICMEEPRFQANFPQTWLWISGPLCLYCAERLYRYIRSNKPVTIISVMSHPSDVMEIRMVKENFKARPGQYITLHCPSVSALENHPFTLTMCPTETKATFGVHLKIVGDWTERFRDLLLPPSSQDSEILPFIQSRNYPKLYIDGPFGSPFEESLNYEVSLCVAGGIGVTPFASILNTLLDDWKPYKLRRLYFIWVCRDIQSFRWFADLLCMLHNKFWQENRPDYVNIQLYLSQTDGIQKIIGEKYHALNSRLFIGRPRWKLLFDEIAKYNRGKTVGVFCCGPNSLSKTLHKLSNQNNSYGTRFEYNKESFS
Sequence of NADPH oxidase 5 (Homo sapiens) (Q96PH1 whole entry, looked up): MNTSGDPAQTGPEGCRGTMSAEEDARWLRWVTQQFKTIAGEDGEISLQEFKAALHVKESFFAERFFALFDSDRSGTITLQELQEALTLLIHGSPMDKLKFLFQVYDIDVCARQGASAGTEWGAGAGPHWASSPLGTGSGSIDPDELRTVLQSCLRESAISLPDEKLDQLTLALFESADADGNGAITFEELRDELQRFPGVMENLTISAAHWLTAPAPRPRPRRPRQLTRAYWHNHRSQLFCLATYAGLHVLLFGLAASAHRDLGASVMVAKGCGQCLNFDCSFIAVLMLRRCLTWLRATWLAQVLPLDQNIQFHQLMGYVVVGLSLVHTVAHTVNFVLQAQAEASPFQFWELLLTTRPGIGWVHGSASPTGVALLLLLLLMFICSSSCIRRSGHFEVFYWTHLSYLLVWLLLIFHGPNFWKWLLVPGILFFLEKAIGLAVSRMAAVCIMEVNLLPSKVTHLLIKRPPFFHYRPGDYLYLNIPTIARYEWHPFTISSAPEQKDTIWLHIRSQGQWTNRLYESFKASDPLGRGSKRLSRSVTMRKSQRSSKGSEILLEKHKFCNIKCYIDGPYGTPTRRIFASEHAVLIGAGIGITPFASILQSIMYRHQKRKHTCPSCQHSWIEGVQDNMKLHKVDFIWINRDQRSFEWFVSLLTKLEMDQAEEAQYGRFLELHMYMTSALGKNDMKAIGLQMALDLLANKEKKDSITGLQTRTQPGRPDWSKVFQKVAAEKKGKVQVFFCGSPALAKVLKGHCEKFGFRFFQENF

Structure (SMILES)	z-score [1]	composite z-score [2]	z-score [3]	z-score [4]	z-score [5]	z-score [6]	z-score [7]	z-score [8]	z-score [9]	z-score [10]	z-score [11]	z-score [12]	z-score [13]	z-score [14]	z-score [15]	z-score [16]	z-score [17]	z-score [18]	z-score [19]	z-score [20]
COC(=O)[C@@]1(Cc2ccc(F)cc2)[C@H]2c3cc(C(=O)N(C)C)n(Cc4ccc(C(F)(F)F)nc4)c3C[C@H]2CN1C(=O)c1ccccc1	-1 (inactive)	0.589	1.93 (inactive)	0.844 (inactive)	0.893 (inactive)	0.987 (inactive)	-0.0002	0.267 (inactive)	0.32 (inactive)	0.568	-0.509	-0.602	0.158	-0.201	-1.36	1.79	-0.602 (inactive)	-0.135	-1.48	-0.695 (inactive)
COC(=O)C(CC#Cc1ccc2c(c1)[C@]1(C(=O)N2)[C@H](c2ccccc2OCCO)N2[C@H](c3ccccc3)[C@H](c3ccccc3)OC(=O)[C@H]2[C@@H]1C(=O)N1CCN(c2ncccn2)CC1)C(=O)OC	-0.577 (inactive)	-0.0984	3.02 (inactive)	1.49 (inactive)	0.928 (inactive)	0.565 (inactive)	-0.512	0.803 (inactive)	0.849 (inactive)	2.23	-0.071	-1.46	0.496	-3.23	-4.35	-0.735	0.181 (inactive)	-1.11	-1.92	0.103 (inactive)
Cc1ccc(S[C@]2(C(=O)NCc3ccccc3)CC(=O)N(Cc3ccccc3Cl)[C@@H]2c2ccc(CO)cc2)cc1	-0.71 (inactive)	-0.0536	3.22 (inactive)	0.328 (inactive)	2.98 (inactive)	0.254 (inactive)	-0.121	-0.703 (inactive)	-0.666 (inactive)	-0.778	-0.643	0.9	0.191	0.0218	-1.25	0.0273	-0.537 (inactive)	-0.517	0.666	0.0338 (inactive)
C=CCC(OC(C)=O)[C@@H]1[C@@H](N(Cc2ccc(-c3ccccc3)cc2)C(=O)Cc2ccc(OC)cc2)c2cc(OCCCO)ccc2N1C(=O)c1ccc2ccccc2c1 (stereo not given in full)	-0.894 (inactive)	-0.529	1.23 (inactive)	0.384 (inactive)	-0.247 (inactive)	0.41 (inactive)	-0.111	-0.48 (inactive)	0.832 (inactive)	0.808	-0.186	0.407	-0.437	-1.12	-0.807	1.87	-0.81 (inactive)	1.08	0.383	-0.0027 (inactive)
CCCC1(C(=O)OC)C=C2C(=C(C(C)C)C(=O)C2C)CN1 (stereo not given)	-2.12 (inactive)	0.062	2.85 (inactive)	0.364 (inactive)	0.454 (inactive)	0.57 (inactive)	-0.598	0.216 (inactive)	-1.15 (inactive)	-3.15	-1.47	0.273	-0.0319	0.313	-0.316	-1.45	-1.43 (inactive)	-0.613	-0.458	-0.898 (inactive)
[N-]=[N+]=Nc1ccccc1C[C@@]1(C(=O)NCC(O)CO)N=C(c2ccc(OCCCO)cc2)O[C@@H]1c1ccccc1N=[N+]=[N-] (stereo not given in full)	-0.193 (inactive)	-0.281	30.3 (active)	29.2 (active)	0.0029 (inactive)	8.12 (active)	0.191	-1.55 (inactive)	0.776 (inactive)	1.85	-3.97	-0.0164	-4.63	-3.55	-3.85	-2	-0.264 (inactive)	-1.21	-1.34	-3.27 (inactive)
CCCCCCc1nc(Cc2cc(OC)c(OC)c(OC)c2)c(C)c2c1[Si](C(C)C)(C(C)C)OC2	1.41 (inactive)	-0.0547	2.71 (inactive)	-0.23 (inactive)	0.906 (inactive)	-0.471 (inactive)	2.51	-0.25 (inactive)	-0.588 (inactive)	-2.37	0.106	0.986	-0.348	0.286	-3.41	4.95	0.835 (inactive)	-0.651	0.0845	0.504 (inactive)
COc1cccc(C)c1NC(=O)O[C@H]1[C@H](OC(=O)Nc2ccccc2-c2ccccc2)[C@@H](OC(=O)Nc2ccccc2-c2ccccc2)[C@@H](OC)O[C@@H]1CO	-1.33 (inactive)	0.406	2.54 (inactive)	1.13 (inactive)	-0.857 (inactive)	0.937 (inactive)	-0.338	-3.62 (inactive)	-1.2 (inactive)	-1.72	-2.87	0.458	-3.51	-3.08	-3.27	1.98	1.62 (inactive)	-0.928	-1.41	-4.57 (inactive)
COC(=O)[C@H]1N=C(c2ccc(OCCCO)cc2)O[C@H]1c1ccccc1N=[N+]=[N-]	-0.33 (inactive)	0.527	29.3 (active)	24.7 (active)	2.2 (inactive)	4.48 (inactive)	0.352	-1.69 (inactive)	-0.0764 (inactive)	-2.1	-0.206	0.323	-0.151	-0.862	-1.44	-0.434	-0.419 (inactive)	-0.739	0.567	-0.15 (inactive)
C=C[C@H](C)[C@@H](OC(=O)Nc1ccc(SC)cc1)c1ccc(OCCO)cc1	-2.61 (inactive)	0.459	28.3 (active)	20.6 (active)	3.01 (inactive)	2.27 (inactive)	-0.336	-1.31 (inactive)	-1.23 (inactive)	0.0398	-0.305	-0.0489	-0.232	-1.69	-1.81	-3.37	-0.168 (inactive)	-0.639	-0.114	-0.505 (inactive)
COC(=O)C1(CC(C)C)C=C2C(=C(C)C(=O)C2C)CN1 (stereo not given)	-1.62 (inactive)	1.59	0.71 (inactive)	-0.161 (inactive)	0.396 (inactive)	0.421 (inactive)	-0.164	0.425 (inactive)	-1.51 (inactive)	-2.83	-1.23	-0.291	-1.14	-0.945	-1.77	-1.04	-1.83 (inactive)	0.147	-0.92	-0.726 (inactive)
COC(=O)C(CC#Cc1ccc2c(c1)[C@]1(C(=O)N2)[C@H](C(=O)NC[C@H](O)c2ccccc2)[C@H]2C(=O)O[C@H](c3ccccc3)[C@H](c3ccccc3)N2[C@@H]1c1ccc(O)cc1)C(=O)OC	-1.21 (inactive)	-0.445	1.44 (inactive)	0.21 (inactive)	-0.506 (inactive)	-0.0801 (inactive)	-0.0784	1.4 (inactive)	0.691 (inactive)	1.33	-0.244	-1.56	-0.0776	-1.46	-1.97	-2.14	-1.75 (inactive)	-0.933	-0.492	0.489 (inactive)
C[C@]1(C(=O)NCC(F)(F)F)c2ccccc2C(=O)N(Cc2cc(C(F)(F)F)cc(C(F)(F)F)c2)[C@H]1c1ccc(CO)cc1	1.17 (inactive)	0.0774	3.54 (inactive)	-0.0979 (inactive)	-0.29 (inactive)	-0.16 (inactive)	0.361	-0.905 (inactive)	0.565 (inactive)	0.648	1.82	0.441	1.51	0.24	1.11	1.23	0.436 (inactive)	0.412	0.0741	0.476 (inactive)
C[N+](C)(C)CCCC[C@@H]1NC(=O)[C@H]2C[C@@H](C(=O)NCCCCCN)[C@@H](c3ccc(O)cc3)N2C1=O	0.108 (inactive)	0.14	0.105 (inactive)	0.0643 (inactive)	-3.73 (inactive)	-0.0429 (inactive)	-0.0286	0.081 (inactive)	-0.0444 (inactive)	0.204	2.02	0.727	-0.224	-1.68	-0.145	1.66	-0.359 (inactive)	0.144	-0.292	0.78 (inactive)
CCN1C(=O)C2CC(=O)C3C(CN(S(=O)(=O)c4ccc(C)cc4)C3c3ccc(C)cc3)C2C1=O (stereo not given)	0.344 (inactive)	-0.0967	1.04 (inactive)	0.804 (inactive)	0.135 (inactive)	0.609 (inactive)	-0.0511	-0.374 (inactive)	-0.0929 (inactive)	-0.525	0.159	-0.902	0.118	1.03	0.0667	-0.167	-0.00388 (inactive)	-0.129	-1.25	-0.064 (inactive)
CN(C)CCCCCCNC(=O)[C@@H]1C[C@@H]2C(=O)N[C@@H](CCCC[N+](C)(C)C)C(=O)N2[C@@H]1c1cccc(OCCO)c1	1.44 (inactive)	0.0651	5.12 (inactive)	-0.16 (inactive)	1.47 (inactive)	-1.04 (inactive)	2.66	-0.0444 (inactive)	0.249 (inactive)	1.55	-0.188	-0.015	0.413	0.232	0.799	1.37	-0.225 (inactive)	-0.567	0.0992	-0.646 (inactive)

From PubChem BioAssay
